Experimental data as given in PubChem BioAssay (NCATS).
Inconclusive results are not listed. Unmarked numbers belong to inactive results. Calls of active or inactive are those of the source. Calls come from the whole dose curve; as a rule, active = well fitted cell-killing curve with a large enough effect; inconclusive = small, poorly fitted or top-dose-only effect, or effect the other way; inactive = no such curve, though single readings can be large or run the other way. Non-standard residues stand in square brackets, D forms with d. Residues, ends and D or L forms follow the SMILES beside them. *: point of attachment. Sta = CC(C)C[C@H](N)[C@@H](O)CC(=O)O; Isovaleryl = CC(C)CC(=O)*

test: Quantitative High-Throughput drug screen in 47 multiple myeloma cell lines against the NCATS MIPE library collection: KMS27_JCRB cell viability assay (AID 1918970); conditions: KMS27 myeloma cells, CellTiter-Glo ATP viability, 48 h; series mostly up to 45.8 µM; viability (% of DMSO): at the top concentration; note: nearly all actives have a fitted effect of over 30% in size;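 for viability (% of DMSO): 100% = DMSO-only wells and 0% = media-only wells without cells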
Procedure, shortened: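 ATP-based viability (CellTiter-Glo luminescence) is measured in cells treated 48 h with approved and investigational drugs at 37 °C. Controls are DMSO-only wells for full viability and media-only wells for none.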
Potency is the fitted concentration of half-maximal effect.

Row | Compound | viability (% of DMSO) | Potency
1 | O=C(O)CCNC(=O)c1ccc(N=Nc2ccc(O)c(C(=O)O)c2)cc1 | 131% | –
2 | COc1cc2c(N3CCN(C(=O)Nc4ccc(OC(C)C)cc4)CC3)ncnc2cc1OCCCN1CCCCC1 | 104% | –
3 | CCN(CC)CCOc1ccc(Nc2ncc3cc(-c4c(Cl)cccc4Cl)c(=O)n(C)c3n2)cc1 | – | 0.132 µM (active)
4 | Cc1nc2n(c(=O)c1CCN1CCC(c3noc4cc(F)ccc34)CC1)CCCC2 | 79.5% | –
5 | COC(=O)N[C@H](C(=O)N[C@@H](Cc1ccccc1)[C@@H](O)CN(Cc1ccc(-c2ccccn2)cc1)NC(=O)[C@@H](NC(=O)OC)C(C)(C)C)C(C)(C)C | 132% | –
6 | CCC1=C(C)CN(C(=O)NCCc2ccc(S(=O)(=O)NC(=O)NC3CCC(C)CC3)cc2)C1=O (stereo not drawn) | 134% | –
7 | CNC[C@H](O)c1ccc(O)c(O)c1 | 108% [at 92.2 µM] | –
8 | Oc1ccc2ccccc2c1SSc1c(O)ccc2ccccc12 | – | 18.7 µM (active)
9 | CC(C)CC(=O)N[C@H](C(=O)N[C@H](C(=O)N[C@@H](CC(C)C)[C@@H](O)CC(=O)N[C@@H](C)C(=O)N[C@@H](CC(C)C)[C@@H](O)CC(=O)O)C(C)C)C(C)C (Isovaleryl-VV[Sta]A[Sta]-OH) | 136% | –
10 | Oc1ccc(-c2nc(-c3ccc(F)cc3)c(-c3ccncc3)[nH]2)cc1 | 144% | –
11 | CCCCCCCCCCCCCCCCCCCCCCO | 113% | –
12 | Nc1nc(N)c(N=O)c(OCC2CCCCC2)n1 | – | 6.62 µM (active)
13 | N=C(N=C(N)N)N1CCOCC1 | 116% | –
14 | C[C@H](Cn1cnc2c(N)ncnc21)OCP(=O)(O)O | 142% | –
15 | O=c1c(O)c(-c2cc(O)c(O)c(O)c2)oc2cc(O)cc(O)c12 | 88% | –
16 | O=C(c1ccccc1)c1ccc2n1CCC2C(=O)O (stereo not drawn) | 100% | –

Row | Compound | viability (% of DMSO) | Potency
17 | CC[C@]1(O)C[C@H]2CN(CCc3c([nH]c4ccccc34)[C@@](C(=O)OC)(c3cc4c(cc3OC)N(C=O)[C@H]3[C@@](O)(C(=O)OC)[C@H](OC(C)=O)[C@]5(CC)C=CCN6CC[C@]43[C@@H]65)C2)C1 | – | 0.0166 µM (active)
18 | Cc1cc(O)c2c(c1)C(=O)c1cc(O)cc(O)c1C2=O | 109% | –
19 | Nc1ccc(S(N)(=O)=O)cc1 | 137% | –
20 | O=C(NCC1CCCCN1)c1cc(OCC(F)(F)F)ccc1OCC(F)(F)F (stereo not drawn) | – | 0.526 µM (active)
21 | Cc1cc(=O)oc2cc(O)ccc12 | 125% | –
22 | Nc1ccn([C@@H]2O[C@H](CO)[C@@H](O)C2O)c(=O)n1 (stereo partly drawn) | 124% | –
23 | NC(=O)Cc1cccc(C(=O)c2ccccc2)c1N | 121% | –
24 | COC(=O)C1=C(C)NC(C)=C(C(=O)OC(C)C)C1c1cccc2nonc12 (stereo not drawn) | 109% | –
25 | COc1ccc(C2(C#N)CCC(C(=O)O)CC2)cc1OC1CCCC1 (stereo not drawn) | 120% | –
26 | CCC(C)(Oc1ccc(C2(c3ccc(OC(C)(CC)C(=O)O)cc3)CCCCC2)cc1)C(=O)O (stereo not drawn) | 109% | –
27 | Cc1cc(C2CCCCC2)n(O)c(=O)c1 | – | 5.26 µM (active)
28 | CC1(C)C(=O)N(CCN2CCC(C(=O)c3ccc(F)cc3)CC2)c2ccccc21 | – | 13.2 µM (active)
29 | COCCCOc1ccnc(CS(=O)c2nc3ccccc3[nH]2)c1C (stereo not drawn) | 97.4% | –
30 | N=C(N)c1ccc2cc(OC(=O)c3ccc(N=C(N)N)cc3)ccc2c1 | 96.6% | –
31 | COc1cc2c(cc1OC)C1CC(=O)C(CC(C)C)CN1CC2 (stereo not drawn) | 100% | –
32 | O=C(NOCC1CC1)c1ccc(F)c(F)c1Nc1ccc(I)cc1Cl | – | 4.18 µM (active)

test: Quantitative High-Throughput drug screen in 47 multiple myeloma cell lines against the NCATS MIPE library collection: KMS12BM_JCRB cell viability assay (AID 1918971); conditions: KMS12BM myeloma viability, CellTiter-Glo ATP, 48 h; series mostly up to 45.8 µM; viability, % of DMSO: at the top concentration; note: nearly all actives have a fitted effect of over 35% in size;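 for viability, % of DMSO: 100% = DMSO-only wells and 0% = media-only wells without cells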
Procedure, shortened: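 qHTS of the MIPE 4.0 collection: 500 myeloma cells/well, 48 h drug exposure at 37C in 5% CO2, then CellTiter-Glo for 5 min at room temperature before luminescence reading.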

Row | Compound | Potency | viability, % of DMSO
33 | CCN(CC)CCOc1ccc(Nc2ncc3cc(-c4c(Cl)cccc4Cl)c(=O)n(C)c3n2)cc1 | 2.35 µM (active) | –
34 | Cc1nc2n(c(=O)c1CCN1CCC(c3noc4cc(F)ccc34)CC1)CCCC2 | – | 121%
35 | COC(=O)N[C@H](C(=O)N[C@@H](Cc1ccccc1)[C@@H](O)CN(Cc1ccc(-c2ccccn2)cc1)NC(=O)[C@@H](NC(=O)OC)C(C)(C)C)C(C)(C)C | 20.9 µM (active) | –
36 | CNC[C@H](O)c1ccc(O)c(O)c1 | 19.1 µM (active) | –
37 | Nc1nc(N)c(N=O)c(OCC2CCCCC2)n1 | 13.2 µM (active) | –
38 | C[C@H](Cn1cnc2c(N)ncnc21)OCP(=O)(O)O | – | 141%
39 | O=c1c(O)c(-c2cc(O)c(O)c(O)c2)oc2cc(O)cc(O)c12 | 23.5 µM (active) | –
40 | O=C(c1ccccc1)c1ccc2n1CCC2C(=O)O (stereo not drawn) | – | 138%
41 | CC[C@]1(O)C[C@H]2CN(CCc3c([nH]c4ccccc34)[C@@](C(=O)OC)(c3cc4c(cc3OC)N(C=O)[C@H]3[C@@](O)(C(=O)OC)[C@H](OC(C)=O)[C@]5(CC)C=CCN6CC[C@]43[C@@H]65)C2)C1 | 0.0019 µM (active) | –
42 | Nc1ccc(S(N)(=O)=O)cc1 | – | 151%
43 | Cc1cc(=O)oc2cc(O)ccc12 | – | 116%
44 | Nc1ccn([C@@H]2O[C@H](CO)[C@@H](O)C2O)c(=O)n1 (stereo partly drawn) | – | 137%
45 | COC(=O)C1=C(C)NC(C)=C(C(=O)OC(C)C)C1c1cccc2nonc12 (stereo not drawn) | 18.7 µM (active) | –
46 | COc1ccc(C2(C#N)CCC(C(=O)O)CC2)cc1OC1CCCC1 (stereo not drawn) | – | 163%
47 | Cc1cc(C2CCCCC2)n(O)c(=O)c1 | 8.33 µM (active) | –
48 | COCCCOc1ccnc(CS(=O)c2nc3ccccc3[nH]2)c1C (stereo not drawn) | – | 157%
49 | N=C(N)c1ccc2cc(OC(=O)c3ccc(N=C(N)N)cc3)ccc2c1 | 23.5 µM (active) | –
50 | O=C(NOCC1CC1)c1ccc(F)c(F)c1Nc1ccc(I)cc1Cl | 20.9 µM (active) | –
51 | O=C(O)c1cccc(-c2noc(-c3ccccc3F)n2)c1 | 16.6 µM (active) | –
52 | CN(C)c1ccc(O)c2c1C[C@H]1C[C@H]3[C@H](N(C)C)C(=O)C(C(N)=O)=C(O)[C@@]3(O)C(=O)C1=C2O | 18.7 µM (active) | –
53 | Cc1c(C(=O)NN2CCCCC2)nn(-c2ccc(Cl)cc2Cl)c1-c1ccc(Cl)cc1 | 23.5 µM (active) | –
